Records with an inconclusive call do not appear. Active and inactive are the calls of the source.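 Rule for the calls, unless noted: active = GFP response below 50% of the DMSO control; inconclusive = fewer than 70 events counted for a yeast strain; inactive = the rest.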
Assays:
[1] = hit retest on RPL19A-GFP reporter strain – cell-based, S. cerevisiae, flow cytometry, cherry picks, mother/daughter gates, confirmation (AID 2270); conditions: 3 h, at 10 µM, stronger effect = lower value, 100 = same GFP as DMSO wells
[2] = yeast TOR pathway reporter LAP4-GFP change – cell-based, cherry picks, flow cytometry, mother/daughter gates, confirmation (AID 2271;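 active = GFP response above 150% of the DMSO control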;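 note: ratio of sample to DMSO plate mean so 100% equals DMSO level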); conditions: S. cerevisiae LAP4-GFP strain, 3 h, at 10 µM, stronger effect = higher value
[3] = TOR pathway CIT2 reporter hit retest – S. cerevisiae, GFP fusion, cherry picks, mother/daughter gates, confirmation (AID 2274;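 active = GFP response above 150% of the DMSO level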); conditions: S. cerevisiae CIT2-GFP strain, flow cytometry, 3 h, at 10 µM, stronger effect = higher value
[4] = rapamycin-like changes in RPL19A-GFP expression – cell-based, S. cerevisiae, multiplex flow cytometry, primary screen (AID 1862; in the data active = percent of DMSO control GFP below about 86%;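 note: lower values mimic rapamycin by blocking the RPL19A rise seen in DMSO cells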); conditions: S. cerevisiae RPL19A-GFP strain, flow cytometry fluorescence, 3 h; at 10 µM; stronger effect = lower value
[5] = TOR pathway RTG branch CIT2 reporter changes – S. cerevisiae, GFP fusion, multiplex flow cytometry, primary screen (AID 1870;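 active = percent response above a set limit, the screen-wide mean plus 3 SD, cut at about 130% in these data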;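 note: barcoded CIT2-GFP strain pooled with four other GFP strains with rapamycin as positive control; median GFP fluorescence per well over plate mean of DMSO wells so 100% = DMSO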); conditions: S. cerevisiae CIT2-GFP expression, 3 h, at 10 µM, stronger effect = higher value
[6] = TOR pathway LAP4-GFP level changes – S. cerevisiae, multiplex flow cytometry, primary screen (AID 1873;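 active = GFP signal, as percent of the solvent control, above the screen mean plus 3 SD, about 149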); conditions: S. cerevisiae LAP4-GFP expression, 3 h, at 10 µM, stronger effect = higher value
[7] = reduced mouse 2C T cell binding to pMHC/ICAM-1 vesicles – MLPCN validation set, flow cytometry, LFA-1/ICAM-1 modulator project, pilot screen (AID 2523;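 active = response below a set limit, under 55% cells CD8-positive and vesicle-bound, and CD8 cells' 90th-percentile brightness under 279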;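 for vesicle binding response: mean PE anti-B7-1 fluorescence of CD8+ cells relative to row control; 100% = QL9-loaded vesicles with DMSO vehicle in the same plate row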); conditions: 2C mouse CD8+ T cells, at 7 µM, stronger effect = lower value; double positive events: measured here: CD8+/vesicle+ event percentage
[8] = target: Integrin beta-1 (Homo sapiens) + Integrin alpha-4 (Homo sapiens) (UniProt P13612+P05556); assay: alpha4beta1 integrin LIBS antibody binding reduction – U937 cells, HUTS-21 mAb, flow cytometry, validation set, VLA-4 allosteric modulator project, pilot screen (AID 2674;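 active = inhibition above 50%, about 3 SD of the validation set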;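 note: antibody binding induced by the VLA-4 ligand LDV present at three times its Kd; 0% = LDV ligand with antibody and no compound and 100% = antibody without LDV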); conditions: HUTS-21 LIBS mAb binding, at 6.7 µM, stronger effect = higher value
Chain of Integrin beta-1 (Homo sapiens) + Integrin alpha-4 (Homo sapiens) (P05556 whole entry, looked up): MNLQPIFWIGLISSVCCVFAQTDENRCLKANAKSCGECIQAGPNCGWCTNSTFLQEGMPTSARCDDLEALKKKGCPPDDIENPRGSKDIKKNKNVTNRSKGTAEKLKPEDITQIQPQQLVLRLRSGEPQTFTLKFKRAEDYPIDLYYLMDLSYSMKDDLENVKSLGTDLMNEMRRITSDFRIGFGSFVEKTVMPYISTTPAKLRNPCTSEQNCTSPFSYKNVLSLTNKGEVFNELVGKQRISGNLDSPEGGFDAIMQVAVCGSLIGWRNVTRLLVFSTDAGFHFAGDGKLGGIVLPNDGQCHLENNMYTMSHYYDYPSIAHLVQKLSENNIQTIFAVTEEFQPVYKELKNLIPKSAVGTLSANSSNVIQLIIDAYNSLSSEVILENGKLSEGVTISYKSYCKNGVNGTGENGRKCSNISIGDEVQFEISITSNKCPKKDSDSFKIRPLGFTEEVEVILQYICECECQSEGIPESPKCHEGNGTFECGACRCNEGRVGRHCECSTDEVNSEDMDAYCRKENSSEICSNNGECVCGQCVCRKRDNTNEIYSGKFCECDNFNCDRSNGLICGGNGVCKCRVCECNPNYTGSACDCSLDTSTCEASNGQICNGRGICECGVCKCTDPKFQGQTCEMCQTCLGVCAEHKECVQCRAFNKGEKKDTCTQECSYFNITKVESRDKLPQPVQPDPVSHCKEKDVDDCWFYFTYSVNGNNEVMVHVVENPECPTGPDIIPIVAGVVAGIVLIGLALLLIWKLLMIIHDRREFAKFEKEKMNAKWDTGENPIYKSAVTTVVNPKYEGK
Chain of Integrin beta-1 (Homo sapiens) + Integrin alpha-4 (Homo sapiens) (P13612 whole entry, looked up): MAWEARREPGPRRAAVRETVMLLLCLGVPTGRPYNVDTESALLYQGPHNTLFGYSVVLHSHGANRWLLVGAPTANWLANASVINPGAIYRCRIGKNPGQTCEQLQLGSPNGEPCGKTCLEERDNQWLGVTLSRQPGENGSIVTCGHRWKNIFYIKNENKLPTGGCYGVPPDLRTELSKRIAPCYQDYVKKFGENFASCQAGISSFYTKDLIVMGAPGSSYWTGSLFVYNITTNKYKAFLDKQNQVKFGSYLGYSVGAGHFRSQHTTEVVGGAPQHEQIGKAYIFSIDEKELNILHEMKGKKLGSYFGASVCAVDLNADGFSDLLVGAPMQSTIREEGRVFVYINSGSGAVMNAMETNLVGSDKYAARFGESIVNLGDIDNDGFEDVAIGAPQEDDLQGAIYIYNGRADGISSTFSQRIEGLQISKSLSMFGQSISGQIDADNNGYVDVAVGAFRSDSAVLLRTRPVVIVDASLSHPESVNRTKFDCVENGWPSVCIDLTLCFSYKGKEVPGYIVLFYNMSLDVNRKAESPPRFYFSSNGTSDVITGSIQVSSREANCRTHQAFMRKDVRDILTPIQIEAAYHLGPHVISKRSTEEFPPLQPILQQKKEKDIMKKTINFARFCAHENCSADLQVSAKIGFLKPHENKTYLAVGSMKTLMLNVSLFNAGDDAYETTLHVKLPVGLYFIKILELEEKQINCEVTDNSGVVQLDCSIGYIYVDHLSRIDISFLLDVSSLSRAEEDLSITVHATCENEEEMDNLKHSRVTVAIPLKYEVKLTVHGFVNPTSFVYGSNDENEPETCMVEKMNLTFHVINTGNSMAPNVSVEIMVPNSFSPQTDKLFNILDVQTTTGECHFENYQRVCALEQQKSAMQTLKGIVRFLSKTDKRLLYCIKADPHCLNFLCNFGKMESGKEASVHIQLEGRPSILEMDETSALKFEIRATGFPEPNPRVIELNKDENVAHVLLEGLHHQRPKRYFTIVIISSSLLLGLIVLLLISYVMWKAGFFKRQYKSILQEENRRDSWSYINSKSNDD

[9] = calorie-restriction mimetic ROS inhibitors, yeast – validation compound set, pilot screen (AID 2706;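 active = superoxide response below 65% of plate, a cut near 3 SD across the whole screen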;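 note: yeast exposed to compound for one week at 30 degrees C before staining; 100% = mean of all compound wells on the same plate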); conditions: S. cerevisiae aging, superoxide DHE fluorescence; at 10 µM; stronger effect = lower value
[10] = target: Beta-adrenergic receptor kinase 1 (Homo sapiens) (UniProt P25098); assay: GRK2 binders displacing RNA aptamer, biochemical, validation, human GRK2, bead flow cytometry (AID 488806;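 active = aptamer binding inhibition above 30%, about 3 SD of noise from non-fluorescent compounds; inactive = inhibition at or below 30%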); conditions: bead-bound GRK2, FAM-aptamer displacement, at 10 µM, stronger effect = higher value
Chain of Beta-adrenergic receptor kinase 1 (Homo sapiens) (P25098 whole entry, looked up): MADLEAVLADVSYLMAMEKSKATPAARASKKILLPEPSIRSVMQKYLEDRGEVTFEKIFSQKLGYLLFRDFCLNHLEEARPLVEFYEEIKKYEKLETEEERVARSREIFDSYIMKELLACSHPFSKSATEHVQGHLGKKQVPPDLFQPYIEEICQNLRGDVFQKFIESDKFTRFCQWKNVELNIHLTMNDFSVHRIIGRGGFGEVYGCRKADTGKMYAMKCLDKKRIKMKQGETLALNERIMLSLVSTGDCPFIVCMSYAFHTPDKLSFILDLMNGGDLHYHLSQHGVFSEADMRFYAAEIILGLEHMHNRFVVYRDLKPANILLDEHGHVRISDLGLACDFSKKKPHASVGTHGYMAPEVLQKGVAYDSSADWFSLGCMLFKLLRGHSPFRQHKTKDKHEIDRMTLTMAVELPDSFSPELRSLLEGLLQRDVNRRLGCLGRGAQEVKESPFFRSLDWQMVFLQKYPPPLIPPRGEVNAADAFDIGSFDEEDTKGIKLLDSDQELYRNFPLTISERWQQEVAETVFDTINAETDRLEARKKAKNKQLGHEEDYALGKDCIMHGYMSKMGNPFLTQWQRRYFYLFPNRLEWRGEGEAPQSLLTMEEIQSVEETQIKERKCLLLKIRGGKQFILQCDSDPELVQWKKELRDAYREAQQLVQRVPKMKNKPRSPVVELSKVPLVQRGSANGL

[11] = target: AP-2 complex subunit beta (Homo sapiens) (UniProt P63010); assay: beta-arrestin/AP2 interaction blockers – biochemical, validation set, GST-AP2 beads, flow cytometry, pilot screen (AID 504541;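 active = inhibition above 54%, about 3 SD of non-fluorescent compounds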;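 note: AP2 carries R879A mutation and is captured from E. coli lysate; bead-bound FITC arrestin peptide fluorescence measuring arrestin peptide binding to AP2; 0% = DMSO wells and 100% = excess unlabeled arrestin peptide control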); conditions: FITC arrestin peptide, at 10 µM, stronger effect = higher value
Chain of AP-2 complex subunit beta (Homo sapiens) (P63010 whole entry, looked up, one chain of several): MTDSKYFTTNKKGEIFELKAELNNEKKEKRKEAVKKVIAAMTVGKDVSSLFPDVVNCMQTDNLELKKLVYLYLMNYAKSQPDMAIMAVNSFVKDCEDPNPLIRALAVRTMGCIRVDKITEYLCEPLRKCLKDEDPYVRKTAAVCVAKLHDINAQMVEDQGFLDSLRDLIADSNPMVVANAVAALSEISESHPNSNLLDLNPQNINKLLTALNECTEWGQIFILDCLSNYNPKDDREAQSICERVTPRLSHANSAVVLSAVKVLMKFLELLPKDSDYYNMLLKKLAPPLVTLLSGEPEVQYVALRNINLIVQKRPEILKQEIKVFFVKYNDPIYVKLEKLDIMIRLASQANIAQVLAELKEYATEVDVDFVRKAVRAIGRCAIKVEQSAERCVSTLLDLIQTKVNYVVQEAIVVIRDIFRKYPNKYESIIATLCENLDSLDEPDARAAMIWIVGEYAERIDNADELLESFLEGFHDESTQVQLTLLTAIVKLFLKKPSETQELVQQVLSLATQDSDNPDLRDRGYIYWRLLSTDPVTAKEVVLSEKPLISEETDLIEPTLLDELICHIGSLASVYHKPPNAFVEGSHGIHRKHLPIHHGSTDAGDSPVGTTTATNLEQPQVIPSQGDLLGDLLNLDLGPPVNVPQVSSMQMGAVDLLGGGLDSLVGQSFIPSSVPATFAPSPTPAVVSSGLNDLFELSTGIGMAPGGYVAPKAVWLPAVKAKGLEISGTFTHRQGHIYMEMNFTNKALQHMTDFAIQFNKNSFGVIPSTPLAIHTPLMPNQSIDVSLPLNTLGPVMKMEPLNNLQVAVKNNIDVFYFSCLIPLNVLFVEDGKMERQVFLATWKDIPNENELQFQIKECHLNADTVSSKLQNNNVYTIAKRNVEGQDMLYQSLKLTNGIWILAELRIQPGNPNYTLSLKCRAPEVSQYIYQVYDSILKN

[12] = cytosolic pH regulators acting via V-ATPase – S. cerevisiae, pHLuorin, HTS validation (AID 504600; in the data active = response above about 15%;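 note: plate controls were DMSO for no effect and reference compound for full effect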); conditions: V-ATPase proton transport, at 10 µM, stronger effect = higher value
[13] = tested on: anti-desmoglein-3 scFv antibody binding to human DSG3; assay: blockers of pathogenic pemphigus antibody–desmoglein-3 binding – biochemical, validation compound set, bead-based, flow cytometry, pilot screen (AID 588368;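 active = binding below the plate cutoff, the plate median minus 3 SD, with a reading above zero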;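 note: signal is the median channel fluorescence of bead-bound GFP antibody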); conditions: Protein G beads, DSG3-Fc, scFv-GFP binding, at 10 µM, stronger effect = lower value
[14] = Nile Red efflux blockade in pump-expressing yeast – validation compound set, multiplex, phenotypic, pilot screen (AID 588506;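 active = efflux inhibition above 0.42, the validation set average plus 4 SD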;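 note: Nile Red retained in cells so higher fluorescence means more efflux inhibition; 0 = negative control wells and 1 = enniatin B 25 µM full block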); conditions: S. cerevisiae pump-expressing triplex, Nile Red efflux flow cytometry; at 10 µM; stronger effect = higher value
[15] = target: ATP-binding cassette sub-family B member 6 (Homo sapiens) (UniProt Q9NP58); assay: blockers of ABCB6-driven porphyrin uptake – K562-ABCB6 cells, flow cytometry, validation set, pilot screen (AID 588550;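 active = inhibition above the screen-wide mean plus 3 SD, about 51%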;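 note: 0% = DMSO wells and 100% = benzethonium chloride 70 µM positive control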); conditions: K562-ABCB6 porphyrin accumulation, 1 h, at 10 µM, stronger effect = higher value
Chain of ATP-binding cassette sub-family B member 6 (Homo sapiens) (Q9NP58 whole entry, looked up): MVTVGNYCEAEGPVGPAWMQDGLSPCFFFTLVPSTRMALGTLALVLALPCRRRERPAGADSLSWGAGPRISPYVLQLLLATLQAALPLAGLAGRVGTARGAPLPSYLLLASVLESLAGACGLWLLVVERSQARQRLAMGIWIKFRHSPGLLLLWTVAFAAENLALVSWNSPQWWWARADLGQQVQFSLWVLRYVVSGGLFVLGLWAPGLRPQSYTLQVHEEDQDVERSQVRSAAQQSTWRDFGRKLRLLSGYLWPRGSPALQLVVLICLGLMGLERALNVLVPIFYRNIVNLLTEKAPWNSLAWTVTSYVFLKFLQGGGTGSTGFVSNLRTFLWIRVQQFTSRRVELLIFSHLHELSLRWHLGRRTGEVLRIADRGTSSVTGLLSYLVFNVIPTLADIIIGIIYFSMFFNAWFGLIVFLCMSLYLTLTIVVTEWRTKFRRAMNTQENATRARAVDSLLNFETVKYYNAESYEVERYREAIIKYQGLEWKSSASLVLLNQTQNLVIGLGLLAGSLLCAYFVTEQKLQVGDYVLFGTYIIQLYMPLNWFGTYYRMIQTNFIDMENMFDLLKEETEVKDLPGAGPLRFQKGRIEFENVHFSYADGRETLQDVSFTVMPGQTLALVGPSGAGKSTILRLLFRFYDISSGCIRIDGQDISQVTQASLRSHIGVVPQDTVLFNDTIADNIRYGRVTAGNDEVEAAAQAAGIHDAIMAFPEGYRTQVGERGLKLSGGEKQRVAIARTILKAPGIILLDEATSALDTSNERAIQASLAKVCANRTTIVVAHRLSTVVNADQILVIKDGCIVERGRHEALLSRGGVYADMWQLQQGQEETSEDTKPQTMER

[16] = AML differentiation inducers, ER-HoxA9 marrow cells – cell-based, GFP/MAC1 double positive, flow cytometry, validation set, primary screen (AID 588685;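 active = differentiation response of at least 50%, scaled between solvent and reference control, from cells with both markers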;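 note: compound exposure lasts four days before antibody staining and flow analysis; 0% = DMSO wells and 100% = 5 µM fulvestrant positive control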); conditions: stronger effect = higher value
[17] = measured here: daughter cell gate
[18] = measured here: mother cell gate
[19] = measured here: daughter cell gate response
[20] = measured here: mother cell gate response

CN1C(=O)NC(=O)/C(=C\C=C\c2ccccc2[N+](=O)[O-])C1=O
GFP response vs DMSO [1]: 102% (inactive) | GFP response vs DMSO [1, 17]: 90.4% | GFP response vs DMSO [1, 18]: 93.5% | GFP response relative to DMSO [2]: 107% (inactive) | GFP response relative to DMSO [2, 19]: 103% | GFP response relative to DMSO [2, 20]: 112% | GFP response, % of DMSO [3]: 84.7% (inactive) | GFP response, % of DMSO [3, 17]: 96.8% | GFP response, % of DMSO [3, 18]: 70.8%

C#CCOc1cc(C2C3=C(COC3=O)Nc3cc4c(cc32)OCO4)ccc1OC (centres undefined)
GFP response vs DMSO [1]: 102% (inactive) | GFP response vs DMSO [1, 17]: 100% | GFP response vs DMSO [1, 18]: 103% | GFP response relative to DMSO [2]: 113% (inactive) | GFP response relative to DMSO [2, 19]: 106% | GFP response relative to DMSO [2, 20]: 114% | GFP response, % of DMSO [3]: 107% (inactive) | GFP response, % of DMSO [3, 17]: 103% | GFP response, % of DMSO [3, 18]: 107%

N#CC(C#N)=NNc1ccc(-n2ccc(C(F)(F)F)n2)cc1
GFP response vs DMSO [1]: 98% (inactive) | GFP response vs DMSO [1, 17]: 97.6% | GFP response vs DMSO [1, 18]: 96.9% | GFP response relative to DMSO ([2]; 100 means same as DMSO control): 111% (inactive) | GFP response relative to DMSO ([2]; measured here: daughter cell gate response, 100 means same as DMSO control): 104% | GFP response relative to DMSO ([2]; measured here: mother cell gate response, 100 means same as DMSO control): 111% | GFP response, % of DMSO [3]: 97.2% (inactive) | GFP response, % of DMSO [3, 17]: 97.6% | GFP response, % of DMSO [3, 18]: 97.1%

O=C1NC(=O)N(Cc2ccco2)C(=O)/C1=C/c1ccc(-c2cccc([N+](=O)[O-])c2)o1
GFP response vs DMSO [1]: 102% (inactive) | GFP response vs DMSO [1, 17]: 102% | GFP response vs DMSO [1, 18]: 96.7% | GFP response relative to DMSO [2]: 167% (active) | GFP response relative to DMSO [2, 19]: 151% | GFP response relative to DMSO [2, 20]: 176% | GFP response, % of DMSO [3]: 93% (inactive) | GFP response, % of DMSO [3, 17]: 95.6% | GFP response, % of DMSO [3, 18]: 85.8%

O=C(O)c1nn(Cc2ccc(Cl)cc2Cl)c2ccccc12
GFP response vs DMSO [1]: 101% (inactive) | GFP response vs DMSO [1, 17]: 98.7% | GFP response vs DMSO [1, 18]: 104% | GFP response relative to DMSO [2]: 103% (inactive) | GFP response relative to DMSO [2, 19]: 100% | GFP response relative to DMSO [2, 20]: 102% | GFP response, % of DMSO [3]: 93.9% (inactive) | GFP response, % of DMSO [3, 17]: 91.5% | GFP response, % of DMSO [3, 18]: 94.4%

CCOC(=O)c1cncn1C(C)c1ccccc1 (centres undefined)
percent of DMSO control GFP [4]: 104% (inactive) | percent response of DMSO control [5]: 106% (inactive) | GFP response vs DMSO [6]: 80.2% (inactive) | double positive events [7]: 60% | vesicle binding response [7]: 404% (inactive) | inhibition [8]: 7.85% (inactive) | superoxide response (% of plate) [9]: 97% (inactive) | aptamer binding inhibition [10]: 4% (inactive) | inhibition [11]: -10.9% (inactive) | response [12]: 2.71% (inactive) | binding (% of control) [13]: 101% (inactive) | efflux inhibition (fraction of control) [14]: 0.27 (inactive) | inhibition [15]: 12% (inactive) | differentiation response [16]: 2.2% (inactive)
